From PubChem
Gal4-VP16 FLuc: counter-screen for ROR gamma inhibitors: Gal4-VP16 reporter | AID 2546 | 310,000 compounds, 3.5% hits | Drosophila S2 Gal4-VP16 UAS-luciferase, luminescence, 20 h | Potency, µM (titrated, usually from 53.6 µM), inactives show at the top dose activity, negative = inhibition, actives largely listed as inhibitors;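 note: Gal4-VP16 expression switched on by copper sulfate through the metallothionein promoter; potency is the fitted concentration of half-maximal effect; nearly all actives have a fitted effect of over 50% in size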
IL1B secr inh: inhibitors of inflammasome signaling (IL-1 beta secretion); THP-1 LPS/ATP IL-1B secretion, AlphaLISA, 16 h; stronger effect = lower value; activity change, % at 57.5 µM; 360,000 compounds, 4.7% hits; AID 743279; in the data active = activity change below about -50%; inconclusive = mostly about -30% to -49%
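Secreted IL-1B measured by AlphaLISA bead assay after 16 h compound exposure of THP-1 cells; compounds (final up to 57.5 uM) added 1 h before LPS (250 ng/mL) and ATP (1.25 mM) stimulation; lower signal means less secretion.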
LDHA block: inhibitors of human lactate dehydrogenase A. P00338. AID 1347041. 480,000 compounds, 0.15% hits. purified LDHA, NADH/diaphorase-resazurin fluorescence; stronger effect = lower value. activity change, % (values are at about 110 or 230 µM); in the data active = activity change below about -30%; inconclusive = mostly about -25% to -30%;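 note: plate controls were DMSO wells for no effect and wells without enzyme for full effect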
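Human LDH5 at 2 nM final in Tris HCl pH 7.4 with 0.06 mM NADH and 0.2 mM pyruvate, reacted 5 minutes at room temperature. Remaining NADH coupled via diaphorase/resazurin; resorufin fluorescence read at 0 and 20 minutes, normalized to enzyme-free and DMSO wells.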
RORg inh: blocks mouse ROR gamma transcriptional activity | 310,000 compounds, 5.4% hits | Potency, µM (top dose mostly 53.6 µM), inactives show at the highest dose activity change, negative = inhibition, actives largely listed as inhibitors | AID 2551 | Drosophila S2 Gal4-RORgamma UAS-luciferase reporter, 20 h | P51450; note: potency is the fitted concentration of half-maximal effect; nearly all actives have a fitted effect of over 60% in size
Target sequence (P51450 whole entry, looked up, the tested form may be a part): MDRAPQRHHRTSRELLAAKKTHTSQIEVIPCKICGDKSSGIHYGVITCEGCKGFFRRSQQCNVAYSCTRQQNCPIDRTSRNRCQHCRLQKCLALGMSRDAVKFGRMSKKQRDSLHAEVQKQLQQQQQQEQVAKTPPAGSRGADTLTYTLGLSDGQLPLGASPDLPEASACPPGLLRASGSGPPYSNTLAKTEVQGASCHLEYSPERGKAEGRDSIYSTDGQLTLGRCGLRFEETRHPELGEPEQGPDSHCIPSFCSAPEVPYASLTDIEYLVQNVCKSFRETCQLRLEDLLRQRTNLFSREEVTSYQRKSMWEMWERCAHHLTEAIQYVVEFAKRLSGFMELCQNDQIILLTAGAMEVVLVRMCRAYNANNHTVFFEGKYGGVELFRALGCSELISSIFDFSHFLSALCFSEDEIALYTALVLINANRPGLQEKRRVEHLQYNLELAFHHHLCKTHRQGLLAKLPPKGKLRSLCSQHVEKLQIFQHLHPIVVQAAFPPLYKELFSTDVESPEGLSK
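Read-out: Photinus luciferase luminescence; inhibitors lower reporter signal. Insect Schneider cells with Gal4-ROR gamma fusion under metallothionein promoter, UAS reporter; 700 uM final copper sulfate induction, 20 hr, ambient temperature.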
DT40 TDP1 CPT: growth inhibition of DT40 Tdp1-/-;hTDP1 cells with camptothecin (screen for TDP1 inhibitors); chicken DT40 Tdp1-/-;hTDP1 cells + 20 nM CPT, ATP luminescence, 48 h; Potency, µM (top dose mostly 46.2 µM), inactives show top-dose activity change, negative = growth inhibition, usual class: inhibitors; 420,000 compounds, 12% hits; AID 686979; note: potency is the fitted concentration of half-maximal effect; nearly all actives have a fitted effect of over 55% in size
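Chicken DT40 Tdp1-/- cells complemented with human TDP1, 400 cells/well, exposed to compounds plus 20 nM camptothecin for at least 48 h at 37 C; viability read as ATP content by CellTiter-Glo luminescence.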
TDP1 cell noCPT: qHTS for Inhibitors of human tyrosyl-DNA phosphodiesterase 1 (TDP1): qHTS in cells in absence of CPT | DT40 Tdp1-/- hTDP1 cells, no CPT, ATP luminescence, 48 h | Potency, µM (highest dose often 46.2 µM), for the others: at the highest dose activity change, negative = growth inhibition, most hits filed as inhibitors | 420,000 compounds, 15% hits | AID 686978, 2013; note: potency is the fitted concentration of half-maximal effect; nearly all actives have a fitted effect of over 55% in size
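Cells were dispensed at 400 per well, compounds added by pin tool, plates incubated ≥48 hr at 37 °C, then CellTiter-Glo added for 30 min at room temperature before luminescence reading. Line: DT40 Tdp1-/- complemented with hTDP1; camptothecin omitted.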
Starred values were filed as active, the others as inactive; ? = inconclusive; . = no result shown; [ ] = remark or other dose. Shown are actives, neighbours in structure and some others; about 18% of the full set was active somewhere. Unless noted, calls come from the whole dose curve; as a rule, active = well fitted curve in the direction sought with a large enough effect; inconclusive = small, poorly fitted or top-dose-only effect, or another doubt; inactive = no such curve, though single readings can be large; an effect the other way counts as inactive or inconclusive. Unless noted, % is set by controls: 0 for no effect and ±100 for the full control effect.

SMILES	Gal4-VP16 FLuc	IL1B secr inh	LDHA block	RORg inh	DT40 TDP1 CPT	TDP1 cell noCPT
COc1ccc(C)cc1NS(=O)(=O)c1ccc2c(c1)[C@H]1C=CC[C@H]1[C@@H](c1cccc(Cl)c1)N2	.	.	-13.0	.	13µM*	20.6µM*
O=C(c1cc2occc2n1Cc1ccccc1F)N1CCSCC1	.	.	3.1	.	.	.
CC(C)(C)OC(=O)N1CCN(C(=O)c2[nH]cnc2C(=O)N[C@@H](Cc2ccccc2)C(=O)OCc2ccccc2)CC1	?	-64.5*	3.3	11.2µM*	?	?
C=CCn1c(N)c(C(=O)OC)sc1=S	.	.	-6.0	.	.	.
O=C(N/N=C/c1cccs1)c1ccccc1	.	.	2.1	.	.	.
CCc1n[nH]c(=S)n1/N=C/c1ccc2c(c1)OCO2	?	0.0	1.1	11.2µM*	-20.8%	-5.1%
CCOc1ccc(CCNC(=O)C2CCCN(c3ncnc4c3nc3n4CCCCC3)C2)cc1 (configuration not stated)	25.9%	-11.8	-2.9	-0.2%	?	23.1µM*
CNc1ncnc2sc(-c3ccccc3)cc12	3.9%	-76.7*	0.3	-7.8%	16.4µM*	?
Cc1ccc(S(=O)(=O)N(CC(=O)N2CCCC2)c2cccc(Cl)c2)cc1	.	.	5.8	.	.	.
CC(=O)Nc1ccccc1SC(F)(F)F	.	.	0.3	.	.	.
Cc1cccc(/C=N/NC(=O)c2cc(Br)ccc2OCc2ccccc2)n1	-24.4%	4.0	-4.3	?	?	23.1µM*
COc1ccc2nc(Nc3nc4cc5c(cc4s3)OCO5)sc2c1	11.2µM*	37.7	-8.5	4.47µM*	?	7.31µM*
Cc1noc(C)c1CS(=O)(=O)c1ccccc1Cl	.	.	10.2	.	.	.
COc1ccc2nc(Nc3ccc4c(c3)OCO4)sc2c1	?	?	-4.7	-11.6%	-14.5%	-16.4%
CCC(NC(=S)NC1CCCCC1)c1ccc(C)cc1 (configuration not stated)	5.01µM*	.	.	2.82µM*	.	.
CCOC(=O)C(Cc1ccnc2ccccc12)=NO	.	22.8	-12.4	.	?	?
CCCn1c(=O)c2ccccc2n2c(SCCOc3ccc(OC)cc3)nnc12	-0.1%	-4.3	-1.7	-5.8%	?	?
FC(F)(F)c1nc(-c2cccs2)ncc1-c1nnnn1-c1ccc(Cl)cc1	-5.5%	-26.8	-5.2	-21.4%	4.11µM*	2.91µM*
COc1ccc(-c2cc(C(=O)N/N=C(\C)c3cccnc3)c3cc(C)ccc3n2)cc1OC	-1.2%	-22.5	-0.7	-11.3%	8.2µM*	1.16µM*
COc1ccc(CCc2nnc(CCC(=O)N(C)Cc3ccnc4ccccc34)o2)cc1	?	-27.7	-6.6	?	?	4.61µM*
Cc1noc(C)c1S(=O)(=O)NCCc1ccc(-n2cccn2)cc1	.	.	0.3	.	.	.
Cc1ccc(-c2nc(-c3ccccc3Br)no2)cc1	.	.	3.2	.	.	.
CCn1nc(C(=O)Nc2ccc(OC)c(NC(C)=O)c2)c2ccccc2c1=O	.	.	6.9	.	.	.
O=C(N/N=C/c1cc(Br)c(O)c(Br)c1O)c1cccnc1	?	60.5	7.5	?	20.6µM*	?
O=S(=O)(Nc1ccc(S(=O)(=O)Nc2ccccc2)cc1)c1ccccc1	-19.2%	11.9	-9.2	?	?	-20.8%
SMILES	Gal4-VP16 FLuc	IL1B secr inh	LDHA block	RORg inh	DT40 TDP1 CPT	TDP1 cell noCPT
Nc1nc(-c2ccc(-c3ccccc3)cc2)cs1	22.4µM*	22.9	-2.9	?	-21.3%	-17.3%
Oc1ccc(N2CCN(c3ncnc4sc(-c5ccccc5)cc34)CC2)cc1	-20.9%	-69.8*	0.5	7.0%	?	23.1µM*
CCc1nc(Sc2nc(C)cc(C)n2)c2oc3ccccc3c2n1	-9.3%	-9.5	-5.8	-19.0%	?	20.6µM*
CCN(/C=C1/CCCCC1=O)C1CC2CCC1C2 (configuration not stated)	.	.	5.3	.	.	.
CC(C)(C)OC(=O)C(Cc1ccc(OC(C)(C)C)cc1)NC(=O)CNC(=O)OCc1ccccc1 (configuration not stated)	?	-70.8*	1.4	?	16.4µM*	11.6µM*
CSc1nn(Cc2ccccc2C)c(NC(C)=O)c1S(=O)(=O)c1ccc(C)cc1	.	.	-1.4	.	?	14.6µM*
Cc1cc(C)n2[nH]c(=O)c(N=Nc3cccc(C(F)(F)F)c3)c2n1	?	1.7	1.1	12.6µM*	?	?
NNc1nc2c(F)cccc2s1	?	4.8	-3.4	15.8µM*	?	14.6µM*
Cc1cnc(C(=O)N2CCc3c([nH]c4ccccc34)C2c2ccc(F)cc2)cn1 (configuration not stated)	-11.1%	0.9	1.3	0.0%	-25.7%	?
COc1ccc(C2c3cc4c(cc3OC(N3CCOCC3)C2C)OCO4)c(OC)c1 (configuration not stated)	.	22.5	3.3	.	5.17µM*	4.11µM*
CCNC(=O)c1ccc(C23CC4CC(CC(C4)C2)C3)o1	3.2%[10 µM]	13.7	-2.9	-12.7%	?	14.6µM*
Cc1nnc(NCCc2ccccc2)c2ccccc12	-13.9%	-19.5	-3.6	?	?	23.1µM*
Cc1oc(-c2nc(C#N)c(N3CCCCC3)o2)cc1S(=O)(=O)N(C)C	.	.	2.2	.	.	.
CN1CCN(C2Cc3cc(Cl)ccc3Sc3cc(F)ccc32)CC1 (configuration not stated)	.	-94.1*	-6.4	.	?	?
